Results on one compound are retold here after ChEMBL document CHEMBL2218924, “A broad activity screen in support of a chemogenomic map for kinase signalling research and drug discovery” (Biochem J, 2013).

Structures are written as SMILES.

The target in assay [1] is Tyrosine-protein kinase SYK (Homo sapiens) (UniProt P43405). The following applies: at 10 µM.
Assay [2] has as its target T1, Mitogen-activated protein kinase kinase kinase 7 (Homo sapiens) (UniProt O43318).
T1 sequence (whole entry): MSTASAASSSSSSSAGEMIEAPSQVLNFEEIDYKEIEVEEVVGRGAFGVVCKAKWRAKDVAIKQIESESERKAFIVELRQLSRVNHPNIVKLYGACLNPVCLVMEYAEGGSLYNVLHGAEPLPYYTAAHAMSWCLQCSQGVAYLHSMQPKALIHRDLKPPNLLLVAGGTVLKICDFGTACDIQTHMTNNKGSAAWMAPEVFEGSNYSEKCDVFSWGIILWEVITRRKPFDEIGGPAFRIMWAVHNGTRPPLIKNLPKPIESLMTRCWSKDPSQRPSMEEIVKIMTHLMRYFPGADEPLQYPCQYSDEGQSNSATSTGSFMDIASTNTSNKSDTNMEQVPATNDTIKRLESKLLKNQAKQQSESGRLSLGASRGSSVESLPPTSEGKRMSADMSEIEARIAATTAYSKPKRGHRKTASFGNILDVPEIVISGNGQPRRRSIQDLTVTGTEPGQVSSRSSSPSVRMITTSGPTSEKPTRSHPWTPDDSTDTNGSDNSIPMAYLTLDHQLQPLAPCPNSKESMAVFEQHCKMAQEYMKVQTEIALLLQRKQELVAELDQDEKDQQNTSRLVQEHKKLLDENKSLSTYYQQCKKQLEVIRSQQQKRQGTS
To be noted: at 1 µM.

For assay [3], the target named is T1, Mitogen-activated protein kinase kinase kinase 7 (Homo sapiens). The following applies: at 10 µM.
Assay [4] addresses T2, Serine/threonine-protein kinase TAO1 (Homo sapiens) (UniProt Q7L7X3).
T2 sequence (whole entry): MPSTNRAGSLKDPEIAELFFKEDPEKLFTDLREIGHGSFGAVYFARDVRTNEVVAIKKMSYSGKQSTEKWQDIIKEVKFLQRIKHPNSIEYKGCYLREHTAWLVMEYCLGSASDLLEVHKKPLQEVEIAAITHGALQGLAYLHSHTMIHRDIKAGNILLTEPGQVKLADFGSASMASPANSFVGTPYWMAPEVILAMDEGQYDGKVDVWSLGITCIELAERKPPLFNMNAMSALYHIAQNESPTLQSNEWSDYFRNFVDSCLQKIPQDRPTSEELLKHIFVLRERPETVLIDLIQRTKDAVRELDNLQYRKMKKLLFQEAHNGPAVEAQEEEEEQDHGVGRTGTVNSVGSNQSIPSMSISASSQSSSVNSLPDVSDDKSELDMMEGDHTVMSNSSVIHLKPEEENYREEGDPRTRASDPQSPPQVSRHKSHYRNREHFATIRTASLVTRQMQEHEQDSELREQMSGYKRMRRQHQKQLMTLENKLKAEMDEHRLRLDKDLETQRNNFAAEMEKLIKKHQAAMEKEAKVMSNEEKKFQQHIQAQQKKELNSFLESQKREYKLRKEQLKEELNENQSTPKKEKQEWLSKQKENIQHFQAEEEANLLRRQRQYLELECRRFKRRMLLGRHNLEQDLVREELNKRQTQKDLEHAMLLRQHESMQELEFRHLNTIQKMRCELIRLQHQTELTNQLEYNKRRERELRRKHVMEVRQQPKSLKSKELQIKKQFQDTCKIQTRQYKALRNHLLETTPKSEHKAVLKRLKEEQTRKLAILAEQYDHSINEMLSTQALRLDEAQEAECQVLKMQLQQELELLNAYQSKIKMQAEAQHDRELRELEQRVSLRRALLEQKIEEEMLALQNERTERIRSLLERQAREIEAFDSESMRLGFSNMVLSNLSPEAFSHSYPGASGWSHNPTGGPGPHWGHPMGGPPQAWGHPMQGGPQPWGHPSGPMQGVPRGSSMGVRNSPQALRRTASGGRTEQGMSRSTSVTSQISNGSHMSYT
The following applies: at 1 µM.

For assay [5], the target named is T2, Serine/threonine-protein kinase TAO1 (Homo sapiens). To be noted: at 10 µM.
The target in assay [6] is T3, Serine/threonine-protein kinase TAO2 (Homo sapiens) (UniProt Q9UL54).
T3 sequence (whole entry): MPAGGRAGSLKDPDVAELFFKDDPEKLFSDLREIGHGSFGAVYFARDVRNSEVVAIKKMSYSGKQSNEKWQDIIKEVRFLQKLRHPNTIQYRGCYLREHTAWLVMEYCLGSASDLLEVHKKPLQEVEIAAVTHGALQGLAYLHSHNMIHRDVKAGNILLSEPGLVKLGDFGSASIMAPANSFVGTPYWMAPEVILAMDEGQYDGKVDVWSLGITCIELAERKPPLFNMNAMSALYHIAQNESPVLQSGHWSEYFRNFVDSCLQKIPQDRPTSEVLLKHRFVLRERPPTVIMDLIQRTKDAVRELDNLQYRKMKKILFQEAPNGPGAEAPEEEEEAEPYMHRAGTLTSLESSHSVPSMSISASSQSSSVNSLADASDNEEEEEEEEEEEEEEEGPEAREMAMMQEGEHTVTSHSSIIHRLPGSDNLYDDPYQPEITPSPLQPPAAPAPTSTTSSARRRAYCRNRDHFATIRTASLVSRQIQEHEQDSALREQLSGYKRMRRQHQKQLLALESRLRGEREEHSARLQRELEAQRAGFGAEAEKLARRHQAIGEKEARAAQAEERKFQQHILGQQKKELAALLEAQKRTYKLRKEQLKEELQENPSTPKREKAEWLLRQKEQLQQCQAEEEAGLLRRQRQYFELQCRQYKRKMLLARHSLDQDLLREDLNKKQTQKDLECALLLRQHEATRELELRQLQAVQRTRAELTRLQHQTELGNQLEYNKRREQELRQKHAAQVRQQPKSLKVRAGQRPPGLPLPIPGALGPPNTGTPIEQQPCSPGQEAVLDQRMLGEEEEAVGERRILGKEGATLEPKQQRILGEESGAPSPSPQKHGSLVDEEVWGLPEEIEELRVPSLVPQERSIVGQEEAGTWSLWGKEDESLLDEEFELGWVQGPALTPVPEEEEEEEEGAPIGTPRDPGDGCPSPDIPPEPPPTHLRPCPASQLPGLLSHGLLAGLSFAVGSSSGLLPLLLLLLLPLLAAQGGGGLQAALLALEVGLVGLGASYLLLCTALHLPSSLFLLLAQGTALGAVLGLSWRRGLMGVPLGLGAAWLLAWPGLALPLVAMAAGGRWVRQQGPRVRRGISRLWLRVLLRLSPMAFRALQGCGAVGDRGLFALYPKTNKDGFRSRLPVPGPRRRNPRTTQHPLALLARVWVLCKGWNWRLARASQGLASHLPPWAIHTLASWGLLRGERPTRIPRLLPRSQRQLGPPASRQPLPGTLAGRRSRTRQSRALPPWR
To be noted: at 1 µM.

Assay [7] has as its target T3, Serine/threonine-protein kinase TAO2 (Homo sapiens). The following applies: at 10 µM.
The target of assay [8] is T4, Serine/threonine-protein kinase TAO3 (Homo sapiens) (UniProt Q9H2K8).
T4 sequence (whole entry): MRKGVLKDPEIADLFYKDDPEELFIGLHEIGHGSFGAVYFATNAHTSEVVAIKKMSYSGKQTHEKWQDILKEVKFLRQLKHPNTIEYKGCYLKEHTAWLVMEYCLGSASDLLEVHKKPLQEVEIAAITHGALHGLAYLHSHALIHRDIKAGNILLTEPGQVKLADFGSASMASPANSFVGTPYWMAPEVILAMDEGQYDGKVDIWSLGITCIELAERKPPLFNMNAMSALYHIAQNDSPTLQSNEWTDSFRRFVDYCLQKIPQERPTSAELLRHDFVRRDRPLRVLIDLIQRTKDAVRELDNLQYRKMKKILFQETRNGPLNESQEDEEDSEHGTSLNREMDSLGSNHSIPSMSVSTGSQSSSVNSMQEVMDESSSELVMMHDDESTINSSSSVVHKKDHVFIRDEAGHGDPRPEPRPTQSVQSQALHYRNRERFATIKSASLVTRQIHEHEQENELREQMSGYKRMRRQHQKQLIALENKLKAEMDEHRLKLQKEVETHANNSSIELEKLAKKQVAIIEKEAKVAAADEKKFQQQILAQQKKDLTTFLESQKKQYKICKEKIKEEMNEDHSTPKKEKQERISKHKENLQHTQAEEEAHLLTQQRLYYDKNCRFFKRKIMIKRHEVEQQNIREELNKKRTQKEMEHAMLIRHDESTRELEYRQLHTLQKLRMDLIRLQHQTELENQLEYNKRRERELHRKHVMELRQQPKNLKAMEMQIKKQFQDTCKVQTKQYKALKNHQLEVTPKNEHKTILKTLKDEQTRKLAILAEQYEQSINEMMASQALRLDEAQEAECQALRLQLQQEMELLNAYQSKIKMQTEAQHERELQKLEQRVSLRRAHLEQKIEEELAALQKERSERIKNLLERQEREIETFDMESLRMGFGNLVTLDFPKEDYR
The following applies: at 1 µM.

For assay [9], the target named is T4, Serine/threonine-protein kinase TAO3 (Homo sapiens). The following applies: at 10 µM.
The target in assay [10] is T5, Serine/threonine-protein kinase TBK1 (Homo sapiens) (UniProt Q9UHD2).
T5 sequence (whole entry): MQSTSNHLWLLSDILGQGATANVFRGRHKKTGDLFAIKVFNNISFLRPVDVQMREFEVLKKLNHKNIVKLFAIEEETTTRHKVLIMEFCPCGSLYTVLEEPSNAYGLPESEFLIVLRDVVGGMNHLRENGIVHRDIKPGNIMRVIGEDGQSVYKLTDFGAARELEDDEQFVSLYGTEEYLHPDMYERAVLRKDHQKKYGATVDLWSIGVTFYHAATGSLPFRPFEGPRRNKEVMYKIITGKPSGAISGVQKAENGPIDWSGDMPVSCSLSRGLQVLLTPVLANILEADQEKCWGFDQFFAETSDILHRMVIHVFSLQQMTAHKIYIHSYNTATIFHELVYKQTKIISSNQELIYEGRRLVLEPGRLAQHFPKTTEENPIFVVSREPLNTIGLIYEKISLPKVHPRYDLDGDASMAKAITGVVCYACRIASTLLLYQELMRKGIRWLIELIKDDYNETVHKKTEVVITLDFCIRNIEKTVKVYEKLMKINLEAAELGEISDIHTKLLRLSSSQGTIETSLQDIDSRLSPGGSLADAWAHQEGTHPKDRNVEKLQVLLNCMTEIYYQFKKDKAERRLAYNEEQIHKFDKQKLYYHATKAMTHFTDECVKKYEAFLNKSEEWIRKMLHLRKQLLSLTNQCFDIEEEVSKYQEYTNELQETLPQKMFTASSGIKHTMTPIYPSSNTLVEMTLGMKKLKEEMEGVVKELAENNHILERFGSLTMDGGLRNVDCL
To be noted: at 1 µM.

Take `COc1ccc(CNc2nc(N(CCO)CCO)nc3c2ncn3C(C)C)cc1`: the residual activity in assay [1] amounted to 114%; in assay [2], 92%; in assay [3] it was 82%; in [4] it was 96%; in [5], 81%; in [6], 96%. The residual activity in assay [7] came out at 95%; in assay [8], 92%; in [9], 71%; in [10] it was 69%.
